# Data as given in PubChem BioAssay AID1768 (National Center for Advancing Translational Sciences (NCATS), 2009).
# In all, about 270,000 compounds went through this assay and about 620 (0.23%) were called active. Entries that show only a call come without a potency. Not shown: some 12% with an inconclusive outcome. Calls come from the whole dose curve; as a rule, active = well fitted inhibition curve with a large enough effect in the polarisation, with a control signal flat (not every such curve was filed as active); inconclusive = small, poorly fitted or top-dose-only effect, or effect the other way, or a change in a side signal; inactive = no such curve, though single readings can be large or run the other way; the % refers to the polarisation. This excerpt belongs to a sample that is enriched for actives.
# Molecular target: Menin (Homo sapiens) (UniProt O00255)
# Experiment: qHTS Assay for Inhibitors Targeting the Menin-MLL Interaction in MLL Related Leukemias: Competition With Texas Red Labeled MLL-derived Mutant Peptide
# Details: fluorescence polarization; series mostly up to 61.6 µM
# Text: qHTS Assay for Inhibitors Targeting the Menin-MLL Interaction in MLL Related Leukemias NIH Chemical Genomics Center [NCGC] NIH Molecular Libraries Probe Centers Network [MLPCN] MLPCN Grant: MH084875-01A1 Assay Submitter (PI): Jolanta Grembecka, Tomasz Cierpicki, University of Virginia Translocations of the MLL (Mixed Lineage Leukemia) gene are frequently found in human leukemias affecting both children and adults. Fusion of MLL to one of more than 60 genes results in generation of oncogenic proteins upregulating Hox genes, which are vital to blood cell development. Patients harboring fusion of the MLL gene suffer from aggressive leukemias and respond poorly to available therapies. All of the oncogenic fusion proteins have a preserved N-terminal fragment of MLL that has been identified to interact with menin. It has been recently discovered that association with menin is critical to the leukemogenic activity of the MLL fusion oncoproteins. Selective targeting of the menin-MLL interaction could provide an attractive therapeutic approach to develop novel drugs for MLL-related leukemias. Small molecules blocking the menin-MLL interaction should reverse the oncogenic potential of MLL fusion proteins. We have developed and optimized a fluorescence polarization-based assay for the identification of Menin-MLL inhibitors. The assay was run employing two different MLL-derived peptides. The present assay uses a 12 amino acid peptide labeled with fluorescein at its N-terminus. This peptide consists of the menin high affinity binding motif from MLL and is potently bound by menin. Another peptide with a mutated sequence, labeled with Texas Red, was used in parallel as a less stringent screen for inhibitors.
# The Menin protein, the MLL-wild type (w.t.) derived peptide (N-terminal 12 amino acids), the MLL-derived peptide labeled with Texas Red and the MLL-w.t. peptide labeled with Fluorescein were kindly supplied by laboratory of Dr. Jolanta Grembecka, University of Virginia. All protein and peptide solutions were stored in single use aliquots at -80C. The Eu3+ Cyrptate-conjugated mouse monoclonal antibody anti-6 Histidine (Eu3+-AB) and the Streptavidin-XL665 conjugate (XL665) were purchased from Cisbio International (Bedford, MA). All antibody and XL665 conjugate solution stocks were stored in single use aliquots at -20C. The Buffer components for all assays were purchased from Sigma-Aldrich (St. Louis, MO) and Invitrogen (Carlsbad, CA). FP Assay Reagents: 1. FP reaction buffer: 50 mM Tris-HCl pH 7.5, 50 mM NaCl, 1mM DTT. Before use, 0.05% BSA is added. 2. Menin protein, MLL-w.t. labeled with fluorescein, MLL-mutant peptide labeled with texas red. Stored in singe use aliquots at -80C. 3. MLL-w.t. unlabeled peptide as positive control: 10 uM final in FP buffer. FP Assay Procedure: 1. Prepare Menin at 200 nM, MLL-w.t.-fluorescein at 25 nM, and MLL-mutant-texas red at 50 nM mixture in FP buffer. 2. Prepare Menin at 200 nM, MLL-w.t.-fluorescein at 25 nM, MLL-mutant-texas red at 50 nM, and 10 uM MLL-w.t. unlabeled mixture in FP buffer. 3. Prepare MLL-w.t.-fluorescein at 25 nM and MLL-mutant-texas red at 50 nM mixture in FP buffer. 3. Dispense 4 ul per well of reagent in step 1 in columns 2, 4 - 48 in a black 1536 well plate, dispense 4 ul per well of reagents from steps 2 and 3 in columns 1 and 3 respectively. Incubate plate at ambient for 15 minutes. 4. Transfer 23 nl per well of compound to plate and incubate at ambient for 1 hr. 5. Read fluorescence polarization for each label using the PerkinElmer Envision. Envision protocol for fluorescein: FITC FP Dual Enh Mirror, Excitation filter 480, Emission filter (1) P-pol 535, Emission filter (2) S-pol 535 Envision protocol for texas red: FP Dual Enh Mirror, Excitation filter 555, Emission filter (1) P-pol 632, Emission filter (2) S-pol 632
# Potency is the fitted concentration of half-maximal effect.
# Chain of Menin (Homo sapiens) (O00255 whole entry, looked up): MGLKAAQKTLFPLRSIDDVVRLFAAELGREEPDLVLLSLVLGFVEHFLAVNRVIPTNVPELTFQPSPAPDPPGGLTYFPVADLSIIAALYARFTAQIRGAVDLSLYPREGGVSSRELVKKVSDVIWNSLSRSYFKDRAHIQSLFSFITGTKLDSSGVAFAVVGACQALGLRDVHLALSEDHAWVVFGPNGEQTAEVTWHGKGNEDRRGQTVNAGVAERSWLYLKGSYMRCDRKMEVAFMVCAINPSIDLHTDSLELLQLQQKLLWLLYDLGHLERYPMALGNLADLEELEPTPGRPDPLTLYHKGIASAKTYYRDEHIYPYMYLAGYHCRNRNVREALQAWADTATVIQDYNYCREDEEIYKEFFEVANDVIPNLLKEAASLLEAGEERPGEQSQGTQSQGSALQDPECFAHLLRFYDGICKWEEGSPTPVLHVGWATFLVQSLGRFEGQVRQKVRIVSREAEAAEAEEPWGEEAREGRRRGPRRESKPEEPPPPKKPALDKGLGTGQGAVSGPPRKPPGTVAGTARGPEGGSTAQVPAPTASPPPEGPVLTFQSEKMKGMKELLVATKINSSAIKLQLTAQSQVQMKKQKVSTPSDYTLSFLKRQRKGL
row,Compound,Potency
1,C[C@@H]1C[C@H]2CC[C@H](O2)[C@H](C)C(=O)O[C@@H](C)C[C@@H]2CC[C@@H](O2)[C@@H](C)C(=O)O[C@H](C)C[C@H]2CC[C@H](O2)[C@H](C)C(=O)O[C@@H](C)C[C@@H]2CC[C@@H](O2)[C@@H](C)C(=O)O1,inactive
2,COC([CH2][Hg])CNC(=O)c1ccccc1OCC(=O)O (stereo not given),inactive
3,CO[C@H]1[C@@H](O)[C@@H](C)O[C@H](O[C@H]2[C@H](Oc3cccc4c(O)c5c(=O)oc6ccc(C)c7c(=O)oc(c34)c5c67)O[C@H](C)[C@H](O)[C@@H]2O)[C@@H]1O,inactive
4,CC[C@H]1CN2CCc3cc(OC)c(OC)cc3[C@@H]2C[C@@H]1C[C@H]1NCCc2cc(OC)c(OC)cc21,22.4 µM (active)
5,CC[N+](C)(CC)CCC[n+]1c(-c2ccccc2)c2cc(N)ccc2c2ccc(N)cc21,12.6 µM (active)
6,C[C@]12O[C@H](C[C@@]1(O)C(=O)O)n1c3ccccc3c3c4c(c5c6ccccc6n2c5c31)CNC4=O,inactive
7,CC(=O)[O][Sn]([c]1ccccc1)([c]1ccccc1)[c]1ccccc1,inactive
8,O=C1CCc2cccc3c2N1CC3,inactive
9,N#Cc1cc(Br)c(O)c(Br)c1,inactive
10,CCN(CC)c1nc(C)cc(OP(=S)(OC)OC)n1,inactive
